Our source for the composite z-score and z-score values is PubChem BioAssay.

The structures appear in SMILES notation. Calls of active or inactive are those of the source.

The nature of assay [1]: small molecules captured by biotinylated probe aFSTL3 – biochemical, small-molecule microarray, fluorescence 635/667, stem cell growth factor project, primary screen (AID 1064).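 Also: measures binding of the biotinylated anti-FSTL3 antibody to printed compounds.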 The settings on record: higher = more signal.
Assay [2] in a line: binders from COS7 lysate, DM2A8 probe, primary screen, torsin A project, cell lysate, small-molecule microarray, fluorescence 635/667 (AID 1065). The settings on record: higher = more signal, COS7 lysate expressing mutant human TOR1A.
Assay [3] in a line: small molecules captured by biotinylated probe aFGF2 – biochemical, small-molecule microarray, fluorescence 635/667, stem cell growth factor project, primary screen (AID 1067).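 Also: measures binding of biotinylated aFGF2 protein to printed compounds on slides; z-score merges feature fluorescence and signal-to-noise across triplicate slides.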 The settings on record: higher = more signal.
Assay [4] can be described thus: small molecules captured by biotinylated probe aFGF10 – biochemical, small-molecule microarray, fluorescence 635/667, stem cell growth factor project, primary screen (AID 1071).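 Also: score merges 667 nm spot intensity and signal to noise from triplicate slides.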 The settings on record: higher = more signal.
Assay [5] deals with Neurogenic locus notch homolog protein 2 (Homo sapiens) (UniProt Q04721). Description: small molecules binding Notch2 protein – biochemical, small-molecule microarray, 635 nm fluorescence, stem cell growth factors, primary screen (AID 1073). The settings on record: higher = more signal.
Assay [6] deals with Pro-neuregulin-1, membrane-bound isoform (Homo sapiens) (UniProt Q02297). Description: small molecules binding neuregulin-1 protein – biochemical, small-molecule microarray, fluorescence 635/667, psychiatric disease protein project, primary screen (AID 1075).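 Also: score combines 667 nm spot fluorescence with signal to noise.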 The settings on record: NRG1 binding, 635 nm fluorescence, higher = more signal.
The test system of assay [7] is Neuregulin-1 EGF-like domain. Description: small molecules binding NRG1 EGF domain – biochemical, small-molecule microarray, 635 nm fluorescence, primary screen (AID 1081).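 Also: binding of the protein to compounds printed on small-molecule microarray slides.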 The settings on record: higher = more signal.
A short description of assay [8]: FRG1 expression reporter modulators in myotubes – cell-based, C2C12 myotubes, firefly/Renilla luciferase, luminescence, FRG1 inhibition for FSHD, primary screen (AID 1084). The settings on record: FRG1 promoter luciferase, higher = more signal, called active from +8 up or from −8 down.
A short description of assay [9]: small molecules captured by biotinylated probe aFST – biochemical, small-molecule microarray, fluorescence 635/667, stem cell growth factor project, primary screen (AID 1086).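 Also: score merges 667 nm fluorescence with signal-to-noise of each printed compound spot.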 The settings on record: higher = more signal.
The nature of assay [10]: binders of probe aHhip on microarray, primary screen, stem cell growth factor project, biochemical, small-molecule microarray, fluorescence 635/667 (AID 1087).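 Also: score merges spot fluorescence at 667nm with spot signal to noise ratio.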 The settings on record: higher = more signal.
Assay [11] concerns PRMT1 (protein arginine N-methyltransferase 1). Description: small molecules binding arginine methyltransferase PRMT1 – biochemical, small-molecule microarray, 635 nm fluorescence, primary screen (AID 1088).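 Also: binding of Prmt1 protein to compounds spotted on small-molecule microarray slides.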 The settings on record: higher = more signal.
A short description of assay [12]: growth effects on S. cerevisiae YJM789 – YJM789 clinical isolate, OD600, 24 h, basal, primary screen (AID 1089).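 Also: growth of clinical yeast isolate S. cerevisiae YJM 789 seeded 1000 cells per well; test concentration not given here.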 The settings on record: higher = more signal, called active from +8 up or from −8 down.
Assay [13] can be described thus: S. pombe growth modifiers, basal conditions – strain 972, OD600, 24 h, no modulator, primary screen (AID 1090).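 Also: basal condition with compound alone and no growth modifier present; test concentration not given here.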 The settings on record: S. pombe 972 growth, higher = more signal, called active from +8 up or from −8 down.
The nature of assay [14]: budding yeast growth modifiers under rapamycin – strain BY4716, OD600, 96 h, primary screen (AID 1091). Also: test concentration not given here. The settings on record: S. cerevisiae BY4716 + rapamycin, higher = more signal, called active from +8 up or from −8 down.
Assay [15] deals with Torsin-1A-interacting protein 2 (Homo sapiens) (UniProt Q8NFQ8). Description: small molecules binding lysate-expressed LULL1 – cell lysate, human LULL1 lysate, 635/667 nm fluorescence, primary screen (AID 1092).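 Also: probe is lysate of COS7 cells overexpressing human LULL1; score merges per-feature 667 nm fluorescence with signal-to-noise.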 The settings on record: small-molecule microarray, hLULL1 lysate binding, 635 nm fluorescence; higher = more signal.
The nature of assay [16]: optical density change of DRC41 E. coli – strain DRC41, OD650, 24 h, E. coli filamentation project, primary screen (AID 1093).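 Also: MC1000 strain lacking acrAB efflux and sulA so SOS filamentation is blocked; test concentration not given here.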 The settings on record: E. coli DRC41 growth, higher = more signal, called active from +8 up or from −8 down.
A short description of assay [17]: probe aLefty2 binding to arrayed compounds – biochemical, biotinylated probe, 635/667 nm fluorescence, primary screen (AID 1094).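 Also: score merges spot fluorescence near 667 nm with spot signal-to-noise ratio.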 The settings on record: small-molecule microarray, higher = more signal.
Assay [18] concerns Noggin (protein binding on small-molecule microarray). Description: small molecules binding Noggin protein – biochemical, 635/667 nm fluorescence, primary screen (AID 1095).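 Also: score merges 667 nm feature fluorescence with signal to noise over triplicate slides.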 The settings on record: 635 nm fluorescence, higher = more signal.
Assay [19] has as its target Neurogenic locus notch homolog protein 3 (Homo sapiens) (UniProt Q9UM47). Description: small molecules binding NOTCH3 protein – biochemical, 635/667 nm fluorescence, primary screen (AID 1096). The settings on record: small-molecule microarray, 635 nm fluorescence, higher = more signal.
A short description of assay [20]: probe aEGFR binding to arrayed compounds – biochemical, biotinylated probe, 635/667 nm fluorescence, primary screen (AID 1097).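 Also: probe is a biotinylated anti-EGFR antibody binding compounds printed on slides; score combines fluorescence near 667 nm and signal to noise of each spot.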 The settings on record: small-molecule microarray, higher = more signal.

Chain of Pro-neuregulin-1, membrane-bound isoform (Homo sapiens) (Q02297 whole entry, looked up, the tested form may be a part, canonical isoform): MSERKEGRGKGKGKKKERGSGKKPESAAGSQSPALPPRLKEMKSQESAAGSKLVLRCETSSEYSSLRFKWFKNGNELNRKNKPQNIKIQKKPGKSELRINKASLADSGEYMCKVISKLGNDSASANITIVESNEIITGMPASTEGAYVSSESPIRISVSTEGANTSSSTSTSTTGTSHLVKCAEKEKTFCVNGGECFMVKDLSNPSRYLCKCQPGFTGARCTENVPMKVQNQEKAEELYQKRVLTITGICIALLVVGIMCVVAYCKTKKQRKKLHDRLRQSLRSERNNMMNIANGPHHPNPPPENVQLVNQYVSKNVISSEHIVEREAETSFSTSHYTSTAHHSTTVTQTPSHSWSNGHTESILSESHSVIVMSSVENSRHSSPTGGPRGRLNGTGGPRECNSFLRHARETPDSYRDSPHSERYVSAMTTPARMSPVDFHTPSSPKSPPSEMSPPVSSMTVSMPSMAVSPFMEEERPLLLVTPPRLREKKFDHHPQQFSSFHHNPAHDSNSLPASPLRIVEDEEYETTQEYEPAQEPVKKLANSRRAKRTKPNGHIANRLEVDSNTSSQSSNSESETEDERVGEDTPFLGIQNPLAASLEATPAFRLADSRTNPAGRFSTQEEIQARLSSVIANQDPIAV
Chain of Neurogenic locus notch homolog protein 3 (Homo sapiens) (Q9UM47 whole entry, looked up): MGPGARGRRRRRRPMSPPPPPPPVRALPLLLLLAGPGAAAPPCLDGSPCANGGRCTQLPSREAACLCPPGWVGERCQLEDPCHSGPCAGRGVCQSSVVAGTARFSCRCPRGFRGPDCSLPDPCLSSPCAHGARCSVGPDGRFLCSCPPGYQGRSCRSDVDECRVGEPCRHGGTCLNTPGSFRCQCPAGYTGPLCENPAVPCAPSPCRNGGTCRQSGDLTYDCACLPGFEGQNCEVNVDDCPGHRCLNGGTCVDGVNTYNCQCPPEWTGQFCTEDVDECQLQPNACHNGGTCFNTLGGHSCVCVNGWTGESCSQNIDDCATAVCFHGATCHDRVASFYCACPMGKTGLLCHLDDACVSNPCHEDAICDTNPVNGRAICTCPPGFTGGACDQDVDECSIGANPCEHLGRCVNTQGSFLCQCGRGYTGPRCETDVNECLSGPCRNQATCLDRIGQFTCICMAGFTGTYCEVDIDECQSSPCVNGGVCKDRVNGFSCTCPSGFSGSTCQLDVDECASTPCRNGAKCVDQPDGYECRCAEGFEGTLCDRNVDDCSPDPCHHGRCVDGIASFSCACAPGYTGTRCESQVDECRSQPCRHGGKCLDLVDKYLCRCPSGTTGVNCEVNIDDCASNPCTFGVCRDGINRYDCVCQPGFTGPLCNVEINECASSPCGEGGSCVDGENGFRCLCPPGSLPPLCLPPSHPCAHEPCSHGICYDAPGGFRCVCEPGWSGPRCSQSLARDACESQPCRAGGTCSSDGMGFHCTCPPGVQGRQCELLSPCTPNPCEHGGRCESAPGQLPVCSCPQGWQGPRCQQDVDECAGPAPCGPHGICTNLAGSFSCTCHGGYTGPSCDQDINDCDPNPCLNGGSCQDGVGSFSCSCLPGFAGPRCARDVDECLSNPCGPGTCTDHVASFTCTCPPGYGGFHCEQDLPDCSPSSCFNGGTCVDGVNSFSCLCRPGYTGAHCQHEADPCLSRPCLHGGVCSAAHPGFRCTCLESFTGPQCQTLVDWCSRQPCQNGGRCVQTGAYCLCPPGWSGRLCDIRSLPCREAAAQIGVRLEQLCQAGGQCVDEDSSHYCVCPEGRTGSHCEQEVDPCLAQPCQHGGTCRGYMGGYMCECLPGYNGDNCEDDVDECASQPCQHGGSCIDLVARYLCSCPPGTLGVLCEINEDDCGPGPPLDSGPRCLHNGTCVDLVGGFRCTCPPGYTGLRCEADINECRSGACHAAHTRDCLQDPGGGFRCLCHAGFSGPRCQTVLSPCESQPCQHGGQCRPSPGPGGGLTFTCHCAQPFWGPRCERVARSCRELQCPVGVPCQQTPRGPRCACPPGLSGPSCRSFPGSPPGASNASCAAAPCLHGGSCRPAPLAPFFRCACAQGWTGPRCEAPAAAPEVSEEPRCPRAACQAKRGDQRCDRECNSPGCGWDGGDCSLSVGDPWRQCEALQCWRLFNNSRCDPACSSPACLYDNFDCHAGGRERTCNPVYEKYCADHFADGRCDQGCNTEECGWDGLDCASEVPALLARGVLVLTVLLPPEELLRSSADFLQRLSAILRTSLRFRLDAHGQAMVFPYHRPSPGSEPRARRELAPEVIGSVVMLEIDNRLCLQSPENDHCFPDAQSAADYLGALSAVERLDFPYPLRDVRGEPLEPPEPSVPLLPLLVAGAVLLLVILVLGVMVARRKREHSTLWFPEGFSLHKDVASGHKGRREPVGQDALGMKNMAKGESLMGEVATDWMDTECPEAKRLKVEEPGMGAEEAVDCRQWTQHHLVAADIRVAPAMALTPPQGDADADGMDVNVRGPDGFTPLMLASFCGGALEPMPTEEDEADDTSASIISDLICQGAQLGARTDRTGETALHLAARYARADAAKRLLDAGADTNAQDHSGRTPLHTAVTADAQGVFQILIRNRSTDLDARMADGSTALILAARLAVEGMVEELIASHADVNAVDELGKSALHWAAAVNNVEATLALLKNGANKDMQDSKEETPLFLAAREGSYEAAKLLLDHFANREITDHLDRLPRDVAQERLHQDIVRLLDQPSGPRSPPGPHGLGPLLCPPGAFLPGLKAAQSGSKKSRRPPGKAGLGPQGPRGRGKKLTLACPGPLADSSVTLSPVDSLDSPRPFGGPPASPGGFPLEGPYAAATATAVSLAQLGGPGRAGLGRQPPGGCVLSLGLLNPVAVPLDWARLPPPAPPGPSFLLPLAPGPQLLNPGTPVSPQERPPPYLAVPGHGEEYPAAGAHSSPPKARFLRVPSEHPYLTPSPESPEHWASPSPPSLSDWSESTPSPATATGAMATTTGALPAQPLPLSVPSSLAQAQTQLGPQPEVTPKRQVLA
Chain of Torsin-1A-interacting protein 2 (Homo sapiens) (Q8NFQ8 whole entry, looked up): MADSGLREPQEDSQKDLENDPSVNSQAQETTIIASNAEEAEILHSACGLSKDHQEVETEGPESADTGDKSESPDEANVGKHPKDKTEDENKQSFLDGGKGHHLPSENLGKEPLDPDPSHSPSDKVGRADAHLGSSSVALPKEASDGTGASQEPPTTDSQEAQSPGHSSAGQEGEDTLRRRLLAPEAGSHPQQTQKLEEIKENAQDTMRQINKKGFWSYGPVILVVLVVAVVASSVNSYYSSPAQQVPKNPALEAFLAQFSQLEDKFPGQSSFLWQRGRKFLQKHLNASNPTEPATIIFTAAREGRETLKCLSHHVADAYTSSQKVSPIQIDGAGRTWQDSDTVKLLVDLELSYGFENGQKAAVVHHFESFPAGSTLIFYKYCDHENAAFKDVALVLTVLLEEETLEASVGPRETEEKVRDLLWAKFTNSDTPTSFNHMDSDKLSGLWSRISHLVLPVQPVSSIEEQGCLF

Consider `COCCOC(=O)N1C(=O)[C@@]2(c3cc(C#CCCO)ccc31)[C@H](C(N)=O)[C@H]1C(=O)O[C@H](c3ccccc3)[C@H](c3ccccc3)N1[C@@H]2c1ccc(OCCO)cc1`, for which the composite z-score in assay [1] is -0.0241; in assay [2], 0.657; in assay [3] it was -0.0202; in [4], 0.48; in assay [5], 1.43; in [6], 1.1. Also, the composite z-score in assay [7] was 1.17; in assay [9], 0.439; in assay [10] it was -0.0994; in assay [11], 1.54; in assay [15], 3.02; in assay [17] it was -0.161. For the same compound, the composite z-score in assay [18] came to 0.632; in assay [19], 0.992; in assay [20], 0.0754. The z-score in [8] is 0.478 (inactive); in [12], 1.94 (inactive); in assay [13] it was 0.63 (inactive); in assay [14], 2.82 (inactive); in assay [16] it was -0.187 (inactive).

Turning to `COc1ccc(C(O)C2C=CC3C(=O)N(c4ccccc4)C(=O)C3N2Nc2ccccc2)cc1` (stereo not given), the composite z-score in assay [1] is -0.0234; in assay [2], 0.316; in assay [3] it was 0.142; in [4], 0.979; in [5] it was 1.66; in assay [6], 1.93. The composite z-score in assay [7] amounted to 1.31; in [9], 0.531; in assay [10], 0.289; in [11], 1.53; in [15], 3.6; in assay [17], 0.191. The results for the composite z-score in assay [18], in assay [19] and in [20] were 0.505, 1.05 and -0.0382, respectively. Further, the z-score in [8] was -1.07 (inactive); in assay [12] it was 0.219 (inactive); in assay [13] it was -0.24 (inactive); in assay [14], 0.211 (inactive); in assay [16], -0.701 (inactive).

Regarding `CC(C)CNC(=O)[C@@]1(c2ccc([N+](=O)[O-])cc2)CC(=O)N(C2CCCCC2)[C@@H]1c1ccc(CO)cc1`, the composite z-score in [1] was 0.574; in assay [2] it was 0.219; in [3], 0.0353; in [4], -0.0872; in [5], 0.554; in assay [6], 0.452. Besides, the composite z-score is 1.26 in assay [7]; 0.859 in assay [9]; -0.132 in [10]; 0.566 in [11]; 2.54 in assay [15]; 0.136 in [17]. The results for the composite z-score in assay [18], in [19] and in [20] were -0.318, -0.0858 and -0.0989, respectively. For the same compound, the z-score in assay [8] was -0.639 (inactive); in assay [12], -0.563 (inactive); in assay [13], -0.514 (inactive); in assay [14], -0.548 (inactive); in assay [16], 0.861 (inactive).

As to `COCC(=C=CC[C@H](O)c1cccc(OCCO)c1)C[C@H](O)COCc1ccccc1`, the composite z-score in assay [1] was 0.0102; in assay [2] it was 0.823; in assay [3], -0.0602; in assay [4] it was 0.427; in [5] it was 0.276; in assay [6] it was 1.51. Further, the composite z-score was 1.31 in assay [7]; 0.256 in assay [9]; -0.476 in assay [10]; 0.949 in [11]; 2.22 in [15]; 0.084 in assay [17]. Moreover, the values for the composite z-score in assay [18], in assay [19] and in assay [20] were 0.546, 0.237 and 0.0167, respectively. The z-score in assay [8] was 0.574 (inactive); in [12] it was -0.244 (inactive); in assay [13], -1.43 (inactive); in assay [14], -0.271 (inactive); in assay [16] it was -0.142 (inactive).

Take `CCCCCCCCCCC(O)C1C=CC2C(=O)N(c3ccccc3)C(=O)C2N1Nc1ccccc1F` (stereo not given): the composite z-score in [1] is 0.51; in assay [2], -0.165; in assay [3], -0.0647; in [4] it was 0.183; in [5], -0.503; in [6], 1.22. The composite z-score was 0.586 in assay [7]; -0.08 in assay [9]; -0.185 in [10]; 0.545 in assay [11]; 1.59 in assay [15]; -0.0713 in assay [17]. Besides, the composite z-score in assay [18] was -1.47; in [19], -0.277; in [20], -0.0576. Besides, the z-score in assay [8] is 0.15 (inactive); in assay [12] it was 0.536 (inactive); in assay [13], 0.849 (inactive); in assay [14], 1.62 (inactive); in [16], -1.47 (inactive).
